# Legend:
# Test in all cases: PBM binding z-score (relative to random genomic background probes); higher = stronger binding; sequences stand for … in GC…GCGATTGACAGCGTAGAATGAAGG
# [1] = test system: FXR:RXRa (NR concentration 270 nM, RXRa partner concentration 90 nM)
# In short: (§1)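 Binding z-scores take random background probes as their reference. They come from custom Agilent 4×180K protein-binding microarrays incubated 1 h with ligand-free nuclear receptor dimers, with antibodies against each partner (one per run) detecting binding. Scanned fluorescence was regression-normalized.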
# [2] = test system: LXRa:RXRa (NR concentration 270 nM, RXRa partner concentration 90 nM)
# In short: as §1
# [3] = test system: LXRa homodimer (NR concentration 270 nM)
# In short: as §1
# [4] = test system: LXRb:RXRa (NR concentration 270 nM, RXRa partner concentration 90 nM)
# In short: as §1
# [5] = test system: LXRb homodimer (NR concentration 270 nM)
# In short: as §1
# [6] = test system: PPARa:RXRa (NR concentration 270 nM, RXRa partner concentration 90 nM)
# In short: as §1
# [7] = test system: PPARg:RXRa (NR concentration 180 nM, RXRa partner concentration 90 nM)
# In short: as §1
# [8] = test system: PPARg:RXRa 270nM:90nM, anti-RXR (NR concentration 270 nM, RXRa partner concentration 90 nM)
# In short: as §1
# [9] = test system: PPARg:RXRa 30nM:10nM, anti-RXR (NR concentration 30 nM, RXRa partner concentration 10 nM)
# In short: as §1
# [10] = test system: PPARg:RXRa 90nM:30nM, anti-RXR (NR concentration 90 nM, RXRa partner concentration 30 nM)
# In short: as §1
Sequence,PBM binding z-score [1],PBM binding z-score [2],PBM binding z-score [3],PBM binding z-score [4],PBM binding z-score [5],PBM binding z-score [6],PBM binding z-score [7],PBM binding z-score [8],PBM binding z-score [9],PBM binding z-score [10]
ATCGAAAGGACGTGAGGTGAGTATACAGAAAGGC,-0.29,-0.461,-0.29,-0.468,-0.162,-0.116,0.724,-0.318,0.185,-0.252
ATCTCTTGGTAAAGATAGTTCAGTGAATGCAAAT,0.445,0.78,0.577,0.693,0.423,0.553,0.212,0.257,0.185,0.285
CCTCGGAGTACAGAAGGTCAGAGCTGTCCGCTTT,1.75,3.22,1.46,1.54,-0.164,2.02,-0.0233,0.921,-0.606,0.4
ATACCAAGCTGATCGTGAGGTCGTTGATACTAAC,0.705,0.688,0.391,0.818,-0.351,0.693,0.178,-0.0256,-0.198,-0.0126
ATCTCTAGGTAAAGTTAGTTCAGTGAATGCAAAT,0.83,3.72,0.641,0.747,0.893,0.661,0.555,1.07,0.112,1.03
CTCGAAAGGTCGGTTCAGGTGAGTATACGGATAA,2.48,1.92,0.307,1.74,0.00585,2.86,0.546,1.36,0.0497,0.769
TCATATAGGTAAAGGTGATAGTCGAACGATATGA,0.212,0.601,-0.19,0.539,-0.129,2.02,2.72,3.48,3.92,3.51
GCTAGTTGGTCAGTAAAAGGTCACAAACCGGTCG,3.06,3.78,3.4,3.99,0.763,4.53,2.59,4.01,2.23,3.46
TCATATAGGGAAATGCTAGGTGAAAGTCCGATCT,1.31,0.732,0.053,0.609,-0.0156,0.83,0.563,2.3,3.82,2.91
TCTTGTAGATCAAAGGTTCAGAAAGCCGAAGCCT,0.694,0.971,0.565,0.863,0.0761,2.17,3.23,5.21,4.26,5.21
CCTACTGGGCCATCCAGAGGTCATTGATCATATG,2.46,4.37,6.73,3.84,0.613,4.07,2.72,3.35,0.809,2.2
ATATGCAGGTTAGCTGGGGTCATTCAGACTAGGC,4.95,5.96,3.01,4.92,0.363,4.7,2.52,3.4,0.768,2.26
ATATGTAGGATAAGGGTCATTCAGGTTGGTTCGC,3.71,4.09,2.42,3.73,1.19,5.39,9.65,8.92,10.3,10
TTACCAAGGTGAGCTGAGGTCATTGATCCAACTC,4.44,4.36,2.23,3.33,-0.78,3.78,1.69,2.46,0.796,1.62
ACAAGCAGGCCAAGTTTGGGTCACTCAAACAAAG,0.226,0.181,-0.641,0.53,-0.924,1.51,0.101,0.443,-0.289,0.124
TCATATAGGTAAATCCTAGGTGAAAGTCCGATCT,0.916,0.69,-0.094,0.537,-0.0667,1.47,0.85,2.16,3.66,2.72
ATCGAAAGGACGAGGTGAGTATAGAGAAAGGGAA,0.588,0.168,-0.177,-0.191,-0.00522,0.0333,0.589,-0.152,0.508,0.313
CCAGACAGGTGTGAAGGTAACTCAGCCTCGATTA,-0.289,-0.378,0.0718,-0.315,-0.724,-0.298,0.084,-0.131,-0.615,-0.443
CCTACTGGGCCAAGGTCATCGATCAGTCAAAGCA,3.48,3.15,0.707,2.74,-0.415,4.23,4.52,4.7,2,4.15
TGAATGAGGTTATAAGTTCAGGGAACGTTGCAAA,2.81,2.69,0.29,1.88,-0.136,3.66,2.09,3.38,1.55,2.71
TCTATTGGTTGAAGGGCAACCGACGAGTCCGTTT,0.476,0.767,0.01,0.546,0.657,1.23,0.669,2.98,3.37,3.23
CCTTACGGGTCACTCCAGGTTATAGCATCGGAGT,4.9,7.65,1.97,5.36,0.226,4.64,3.53,3.74,1.18,2.57
CCAGATAGGTGAGAAGGTAACTCAGCCTCGATTA,-0.0268,0.168,0.00136,0.105,-0.314,1.14,1.1,2.3,0.791,1.76
GCATTTAGGTAATACAAGGTGAAAGTCCGATTGT,1.45,1.54,0.274,0.493,-0.034,1.27,0.514,1.03,0.425,0.682

Sequence,PBM binding z-score [1],PBM binding z-score [2],PBM binding z-score [3],PBM binding z-score [4],PBM binding z-score [5],PBM binding z-score [6],PBM binding z-score [7],PBM binding z-score [8],PBM binding z-score [9],PBM binding z-score [10]
CCGACTGGCGCAAGGTTACCATAACGCACAGCCA,0.175,0.561,-0.255,0.645,-0.776,0.766,0.701,-0.0732,-0.409,-0.61
GCGACTGGGGCTTCAGCAGGTTACCATAACTTAA,-0.296,-0.21,-0.373,0.63,-0.572,0.478,-0.166,-0.624,-0.435,-0.762
ATCTCTAGGTAAAGATAGTTCAGTTAATGCAAAT,0.733,4.33,1.07,1.39,0.619,0.689,0.743,0.482,0.448,0.659
AGACAAAGTTCACTAGGTAACGTAAGATTCAGCT,5.15,4.98,2.65,3.12,1.08,4.76,6,5.55,2.55,4.7
CCTACTGGGCCATCAGGACATTGATATCAACGTT,0.247,-0.3,0.171,-0.621,-0.424,0.703,1.19,1.26,0.361,0.825
TCGGGTAGGTTAGGGGCATTCAGAATGGCGTCGA,1.49,1.32,0.575,2.21,1.8,1.85,0.499,1.7,1.98,1.74
TGTCACAGTTCAAAGGTAACGTAAGTATCCACAC,4.13,3.82,0.785,2.87,0.361,4.26,4.43,4.67,1.68,3.69
CGTCAAAGTTTAACTAAGGTAACGTAAAGCACGC,1.47,2.68,0.251,0.825,0.249,1.15,0.797,1.22,0.174,0.65
GGAACGAGGGCAAAGTTGAGAGCATCTGTCGACG,1.68,1.11,-0.49,1.03,-0.383,4.56,8.2,7.84,7.2,8.99
CCAGACAGGTGAACGGTAACTCAGTCTGGTACGC,-0.375,-0.082,-0.28,-0.0922,-0.29,0.511,0.882,0.577,-0.465,0.132
TCATATAGGTAAACAGGTGAAAATCCGTAAGTTA,1.24,1.11,0.438,1.28,0.151,2.23,2.95,3.15,4.38,3.6
CCTATTAGTTGACCATAAGGGCAACTGAAGCTCG,1.03,0.424,0.44,0.496,0.545,0.479,0.379,0.673,0.177,0.597
TCGAGTAGGTTACCAATGTGGCATTCAGCTTTCT,0.261,1.41,-0.667,0.671,0.104,0.803,0.268,1.09,0.936,1.08
CCTACTGGGCCAAAGGTCATTGAGTCCAATGCTC,4.97,5.37,3.87,4.99,0.584,6.7,11.6,9.86,10.1,10.7
GCTTACGGGTCAAAGGTTATAGCGTGAATAGAAT,7.45,5.66,0.631,5.61,0.387,6.97,11,9.25,9.52,9.99
CAAACTAGGTCAAGAGGTCAACGTCCGCTTCCCG,6.68,6.31,5.46,5.27,1.55,6.6,9.74,8.42,7.54,8.92
TCTCGGAGGGCACGAAAGGTCAGAGCTCGACATC,4.52,6.49,2.82,4.29,-0.405,4.24,2.69,3.93,2.36,3.06
CGAAAGAGGGCATGAGTTGATAGCAAATGCCGAT,0.277,0.423,-0.431,0.0383,-0.529,1.7,1.14,1.19,0.0878,0.644
CGTTCAAGGTCAGAGAGGTCAGTGAATGCCGAGT,6.69,5.26,3.71,4.58,0.61,5.27,4.38,4.69,1.58,3.31
CCTAGTTGGTCAGGAGCTCACACACCGGATATGA,-0.0186,-0.0451,0.119,-0.266,0.143,-0.0186,0.636,0.361,-0.291,-0.0665
CCTACTGGGCCATCAGGGCATTGATATCAACGTT,-0.583,-0.856,-0.715,-0.817,-0.886,0.0503,1.16,1.68,-0.00697,0.846
CCTCGGACGACAGAAGGTCAGAGCTGTCCGCTTT,1.1,1.53,0.0414,1.18,-0.358,1.83,-0.153,-0.0801,-1.06,-0.472
TCTCAAAGTTCAAAGGTAACGTAAGTATCCACAC,6.76,6.41,5.13,4.82,2.02,5.43,4.77,5.77,5.16,5.6
GCTAGCAGGCCATTTCGGTCACTCAATGACGGGC,-0.325,-0.482,-0.0904,-0.799,-0.792,-0.343,0.224,-0.461,-0.633,-0.697

# Reference: the supplement of paper PMC6555819
